Data taken from PubChem BioAssay (NCATS).
Results filed as inconclusive are left out. The source made the active and inactive calls. Unless noted, the call rests on the fitted dose curve.

What was measured:
[1] = biological target: Lysosomal acid glucosylceramidase (Homo sapiens) (UniProt P04062); assay: Glucocerebrosidase-p2 (AID 348; in the data active means potency below about 10 µM; further: potency means the concentration at half of the fitted maximal effect); settings: purified GBA, blue fluorogenic substrate, 40 min
Sequence of Lysosomal acid glucosylceramidase (Homo sapiens) (P04062 whole entry, looked up): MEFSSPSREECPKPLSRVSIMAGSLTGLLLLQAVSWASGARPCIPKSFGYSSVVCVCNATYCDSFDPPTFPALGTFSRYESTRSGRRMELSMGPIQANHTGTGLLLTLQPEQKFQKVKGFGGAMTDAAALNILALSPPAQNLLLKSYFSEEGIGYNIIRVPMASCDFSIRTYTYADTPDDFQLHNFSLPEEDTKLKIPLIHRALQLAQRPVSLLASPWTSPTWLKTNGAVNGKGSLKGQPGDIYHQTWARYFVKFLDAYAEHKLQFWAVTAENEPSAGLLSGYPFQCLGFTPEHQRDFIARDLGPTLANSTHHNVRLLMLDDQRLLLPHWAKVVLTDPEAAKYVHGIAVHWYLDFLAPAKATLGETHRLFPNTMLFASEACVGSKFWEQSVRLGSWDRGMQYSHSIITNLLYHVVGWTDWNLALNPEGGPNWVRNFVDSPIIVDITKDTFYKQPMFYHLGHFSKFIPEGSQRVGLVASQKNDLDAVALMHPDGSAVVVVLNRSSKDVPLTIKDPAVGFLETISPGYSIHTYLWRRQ
Method in brief: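 Normal human glucocerebrosidase (0.2 nM) with blue fluorogenic substrate (80 uM final) in citrate/phosphate pH 5.9 with 10mM sodium taurocholate, 0.01% tween-20; 40 min RT, NaOH/glycine stop; fluorescence Ex 365/Em 440; AC50 from a titration from 0.6 nM upwards.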

[2] = AP1 Signaling Pathway (AID 357; active means well fitted curve in either direction with a large enough effect, not every such curve was filed as active;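 further: ME-180 reporter cells stimulated with EGF at its EC50 level; on the % scale 0 is the no-effect control and ±100 the full control effect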); settings: ME-180 AP-1-bla reporter, EGF-induced, beta-lactamase ratio, 5 h; at 7.69 µM (top of the series) unless noted
Method in brief: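 AP-1-bla ME-180 cells, Opti-MEM + 0.5% dialyzed FBS, plated overnight 37 °C. Cpd titration + EC50 EGF, 5 h 37 °C. CCF4 2.5 h RT; ex 405, em 460/530 ratio → %activity, AC50.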

[3] = biological target: Cytochrome P450 1A2 (Homo sapiens) (UniProt P05177); assay: p450-cyp1a2 (AID 410); settings: recombinant CYP1A2, luciferin-ME demethylation, luminescence; series mostly up to 57 µM; further: potency means the concentration at half of the fitted maximal effect;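 on activity change, negative = inhibition: -100% = full effect of reference inhibitor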
Sequence of Cytochrome P450 1A2 (Homo sapiens) (P05177 whole entry, looked up): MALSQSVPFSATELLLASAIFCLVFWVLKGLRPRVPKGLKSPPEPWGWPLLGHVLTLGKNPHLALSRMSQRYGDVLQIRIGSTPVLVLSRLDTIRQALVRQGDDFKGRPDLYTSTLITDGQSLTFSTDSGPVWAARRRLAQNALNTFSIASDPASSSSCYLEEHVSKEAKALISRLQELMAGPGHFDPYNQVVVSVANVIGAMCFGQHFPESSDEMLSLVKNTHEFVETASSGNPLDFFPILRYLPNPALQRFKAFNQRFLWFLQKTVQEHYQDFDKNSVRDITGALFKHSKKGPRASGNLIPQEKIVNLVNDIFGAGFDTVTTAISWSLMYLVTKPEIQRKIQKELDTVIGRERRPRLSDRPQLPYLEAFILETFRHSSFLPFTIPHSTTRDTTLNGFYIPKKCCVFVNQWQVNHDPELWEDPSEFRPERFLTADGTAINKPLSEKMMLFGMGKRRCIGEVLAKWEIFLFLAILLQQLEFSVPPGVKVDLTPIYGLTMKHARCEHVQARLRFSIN
Method in brief: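 O-Demethylation of luciferin 6' methyl ether by human CYP1A2 is monitored as luciferase luminescence. Substrate sits at Km (100uM); enzyme is 20nM. Values are scaled to 57 uM furafylline as maximal inhibition.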

[4] = Stat Signaling Pathway (AID 446; active means well fitted curve in either direction with a large enough effect, not every such curve was filed as active;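 further: ME-180 cervical cancer cells given 40 pM IL-6 alongside compound; SIE-controlled beta-lactamase reporter measured as 460/530 nm FRET emission ratio; on the % scale 0 is the no-effect control and ±100 the full control effect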); settings: ME-180 SIE beta-lactamase reporter, IL-6 stimulated, 5 h; at 7.69 µM (top of the series) unless noted
Method in brief: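 Normalization used AC90 stimulation (300 pM IL-6) and AC90 inhibition (125 nM pan-JAK inhibitor at 40 pM IL-6). The underlying signal is SIE-driven beta-lactamase in ME-180 cells after 5 h IL-6 exposure with compound.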

[5] = biological target: Glucocorticoid receptor (Homo sapiens) (UniProt P04150); assay: GR-EFC Redistribution (AID 451); settings: CHO-K1 GR-EFC translocation, beta-gal luminescence, 2 h; further: potency means the concentration at half of the fitted maximal effect
Sequence of Glucocorticoid receptor (Homo sapiens) (P04150 whole entry, looked up, the tested form may be a part): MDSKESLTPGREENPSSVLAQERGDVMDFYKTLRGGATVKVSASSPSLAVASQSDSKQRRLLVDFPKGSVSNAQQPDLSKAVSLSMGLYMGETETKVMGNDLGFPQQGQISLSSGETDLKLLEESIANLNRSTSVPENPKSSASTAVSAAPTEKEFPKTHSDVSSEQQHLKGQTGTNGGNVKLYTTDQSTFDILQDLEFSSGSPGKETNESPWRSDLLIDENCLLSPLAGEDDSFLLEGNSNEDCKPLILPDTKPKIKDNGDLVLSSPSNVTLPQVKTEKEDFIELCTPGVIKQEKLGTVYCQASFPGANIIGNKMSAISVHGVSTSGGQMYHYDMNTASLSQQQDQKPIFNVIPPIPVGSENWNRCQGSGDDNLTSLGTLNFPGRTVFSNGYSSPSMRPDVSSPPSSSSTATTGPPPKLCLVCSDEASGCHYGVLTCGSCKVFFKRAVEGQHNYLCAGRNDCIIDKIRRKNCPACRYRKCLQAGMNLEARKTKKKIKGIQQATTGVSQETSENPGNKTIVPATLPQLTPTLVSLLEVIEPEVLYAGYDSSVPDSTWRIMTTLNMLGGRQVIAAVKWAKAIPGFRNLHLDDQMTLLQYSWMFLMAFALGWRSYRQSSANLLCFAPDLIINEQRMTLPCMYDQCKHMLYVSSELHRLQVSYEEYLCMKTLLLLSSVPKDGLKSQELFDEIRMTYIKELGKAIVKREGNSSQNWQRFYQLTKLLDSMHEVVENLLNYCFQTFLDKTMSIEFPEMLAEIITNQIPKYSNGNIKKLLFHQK
Method in brief: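 CHO-K1 cells stably expressing nuclear-localized β-gal enzyme acceptor and GR fused C-terminally to the enzyme donor fragment; ligand-driven nuclear translocation restores β-gal by complementation. Compounds titrated up to 46 uM final, 2 h at 37 °C; luminescence read.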

[6] = biological target: Cytochrome P450 2D6 (Homo sapiens) (UniProt P10635); assay: qHTS Assay for Inhibitors and Substrates of Cytochrome P450 2D6 (AID 891; active means well fitted curve in the direction sought with a large enough effect; an effect the other way counts as inactive or inconclusive; further: potency means the concentration at half of the fitted maximal effect; nearly all actives have a fitted effect of over 60% in size); settings: recombinant CYP2D6, luciferin-ME EGE luminescence; series mostly up to 57.1 µM
Sequence of Cytochrome P450 2D6 (Homo sapiens) (P10635 whole entry, looked up): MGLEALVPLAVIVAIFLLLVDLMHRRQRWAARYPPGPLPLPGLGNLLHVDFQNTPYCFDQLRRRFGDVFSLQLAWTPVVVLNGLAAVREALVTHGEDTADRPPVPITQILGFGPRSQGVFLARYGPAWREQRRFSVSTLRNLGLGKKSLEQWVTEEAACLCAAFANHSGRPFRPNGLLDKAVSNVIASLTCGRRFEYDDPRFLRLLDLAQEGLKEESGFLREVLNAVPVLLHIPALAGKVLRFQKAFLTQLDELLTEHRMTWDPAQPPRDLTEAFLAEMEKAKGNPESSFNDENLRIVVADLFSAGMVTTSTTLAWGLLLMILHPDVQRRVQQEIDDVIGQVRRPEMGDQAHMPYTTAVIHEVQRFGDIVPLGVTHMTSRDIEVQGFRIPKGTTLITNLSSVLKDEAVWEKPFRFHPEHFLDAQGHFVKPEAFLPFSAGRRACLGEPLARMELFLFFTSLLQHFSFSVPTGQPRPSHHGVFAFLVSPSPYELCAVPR
Method in brief: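 Luminescent read-out of luciferin formed by 5 nM human CYP2D6 demethylating 30 uM Luciferin-ME EGE (Km level) over 60 min at room temperature after NADPH regeneration addition. Data normalized to full inhibition by 1.43 uM quinidine.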

[7] = qHTS Assay for Lipid Storage Modulators (AID 1519); settings: Drosophila S3 cells, BODIPY lipid droplet/cell ratio, laser cytometry, cells loaded with oleic acid; for activity change, negative = inhibition: at 57.5 µM (top of the series)
Method in brief: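 Cells seeded at 5,000 per well were treated with compounds over a concentration series and loaded with oleic acid (400 uM, as added). Lipid droplet fluorescence (488 nm excitation, 500-530 nm channel) was read by laser-scanning cytometry and normalized to 20 uM Triacsin C.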

[8] = Primary qHTS for small molecule stabilizers of the endoplasmic reticulum resident proteome: Secreted ER Calcium Modulated Protein (SERCaMP) assay (AID 1508630; active means well fitted curve in the direction sought with a large enough effect; an effect the other way counts as inactive or inconclusive; further: on the % scale 0 is the no-effect control and ±100 the full control effect); settings: SH-SY5Y GLuc-SERCaMP (Gaussia luciferase released on ER calcium loss) secretion, thapsigargin, luminescence; series mostly up to 38.4 µM
Method in brief: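 The SH-SY5Y reporter protocol was run at 3 concentrations up to 38.3 uM (primary) or 11 concentrations (follow-up): 16 h compound, 100 nM thapsigargin for 4 h, then extracellular luciferase luminescence.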

[9] = biological target: Mitogen-activated protein kinase 10 (Mus musculus) (UniProt Q61831); assay: JNK3 AlphaScreen Assay (AID 530; active means well fitted curve in either direction with a large enough effect, not every such curve was filed as active;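 further: kinase came from lysate of stimulated human HepG2 cells; signal reports phosphorylation of biotinylated GST-cJun 1-79 at Ser73 with 10 µM ATP; on the % scale 0 is the no-effect control and ±100 the full control effect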); settings: JNK3 lysate, c-Jun phosphorylation; series mostly up to 57.1 µM
Method in brief: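 Phosphorylation of biotinylated GST-cJun(1-79) at Ser73 is measured by AlphaScreen proximity luminescence. Enzyme is JNK3 in HepG2 lysates activated with interleukin-1beta and tumor necrosis factor alpha; ATP is 10 uM final.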

[10] = biological target: 3',5'-cyclic-AMP phosphodiesterase 4B (Homo sapiens) (UniProt Q07343); assay: qHTS Assay for Inhibitors of PDE-IV (AID 607; active means well fitted activation curve with a large enough effect in the main read-out, with a control signal flat, not every such curve was filed as active; further: % of control where 0% means no effect); settings: HEK293 ACTOne CNG channel cells, membrane potential fluorescence; series mostly up to 22.9 µM
Sequence of 3',5'-cyclic-AMP phosphodiesterase 4B (Homo sapiens) (Q07343 whole entry, looked up): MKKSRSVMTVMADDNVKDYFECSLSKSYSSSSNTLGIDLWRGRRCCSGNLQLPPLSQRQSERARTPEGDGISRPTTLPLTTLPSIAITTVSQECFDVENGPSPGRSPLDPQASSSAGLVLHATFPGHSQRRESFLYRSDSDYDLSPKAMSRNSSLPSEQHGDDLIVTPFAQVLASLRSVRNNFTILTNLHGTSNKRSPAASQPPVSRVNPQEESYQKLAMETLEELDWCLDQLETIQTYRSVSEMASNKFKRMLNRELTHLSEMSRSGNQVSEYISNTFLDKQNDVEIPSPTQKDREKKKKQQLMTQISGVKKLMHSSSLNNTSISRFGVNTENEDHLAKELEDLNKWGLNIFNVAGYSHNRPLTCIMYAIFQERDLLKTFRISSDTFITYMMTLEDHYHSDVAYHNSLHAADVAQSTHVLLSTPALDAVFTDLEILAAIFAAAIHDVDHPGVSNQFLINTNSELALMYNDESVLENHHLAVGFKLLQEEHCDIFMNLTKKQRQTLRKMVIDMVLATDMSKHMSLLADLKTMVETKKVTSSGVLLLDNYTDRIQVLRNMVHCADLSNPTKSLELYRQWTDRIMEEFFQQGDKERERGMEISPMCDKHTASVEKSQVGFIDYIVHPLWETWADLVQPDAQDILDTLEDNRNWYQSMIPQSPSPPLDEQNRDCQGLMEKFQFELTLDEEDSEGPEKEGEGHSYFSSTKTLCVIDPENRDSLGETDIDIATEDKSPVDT
Method in brief: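 HEK293 ACTOne cells with CNG channel (1000/well), endogenous PDE4; membrane potential dye, compounds up to 22.9 uM final. Fluorescence Ex 535/Em 590; RO 20-1724 (100 uM final) as reference.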

[11] = biological target: Cytochrome P450 3A4 (Homo sapiens) (UniProt P08684); assay: qHTS Assay for Activators of Cytochrome P450 3A4 (AID 885; active means well fitted curve in the direction sought with a large enough effect; an effect the other way counts as inactive or inconclusive; further: nearly all actives have a fitted effect of over 65% in size); settings: recombinant CYP3A4, Luciferin-PPXE luminescence, 60 min; series mostly up to 57.1 µM
Sequence of Cytochrome P450 3A4 (Homo sapiens) (P08684 whole entry, looked up): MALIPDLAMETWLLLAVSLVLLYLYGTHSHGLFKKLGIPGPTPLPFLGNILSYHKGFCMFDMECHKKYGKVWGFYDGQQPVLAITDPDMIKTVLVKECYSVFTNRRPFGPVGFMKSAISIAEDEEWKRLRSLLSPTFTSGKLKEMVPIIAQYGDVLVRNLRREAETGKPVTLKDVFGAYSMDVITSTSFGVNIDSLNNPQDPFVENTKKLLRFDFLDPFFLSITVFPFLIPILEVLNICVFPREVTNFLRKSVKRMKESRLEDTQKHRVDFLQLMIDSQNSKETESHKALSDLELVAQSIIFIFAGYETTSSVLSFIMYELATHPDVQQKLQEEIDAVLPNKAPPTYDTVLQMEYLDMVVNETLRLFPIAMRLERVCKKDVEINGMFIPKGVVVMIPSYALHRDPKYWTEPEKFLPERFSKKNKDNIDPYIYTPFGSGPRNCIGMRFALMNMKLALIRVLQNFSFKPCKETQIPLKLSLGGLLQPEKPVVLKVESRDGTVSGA
Method in brief: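 Human CYP3A4 dealkylates Luciferin-PPXE to luciferin, which luciferase detection converts to light. Substrate was at its KM (25uM), buffer 200mM KPO4, reaction 60 min at RT.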

[12] = qHTS Assay for Identification of Small Molecule Agonists for Hypoxia Response Element Signaling Pathway (AID 914; active means well fitted activation curve with a large enough effect in the signal ratio, with a control signal flat, not every such curve was filed as active; the % refers to the signal ratio; further: % of control where 0% means no effect); settings: ME-180 (cervical carcinoma) HRE-bla reporter, beta-lactamase ratio, CoCl2, 17 h; activation: stronger effect = higher value
Method in brief: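 HRE-bla ME-180 assay for agonist-like enhancement of an EC50 CoCl2 stimulus: 17 h at 37 degrees Celsius, CCF4 for 2.5 h, ratiometric 460/530 nm signal converted to %Activity and fitted to AC50.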

[13] = biological target: Cytochrome P450 2C19 (Homo sapiens) (UniProt P33261); assay: qHTS Assay for Inhibitors and Substrates of Cytochrome P450 2C19 (AID 899; active means well fitted curve in the direction sought with a large enough effect; an effect the other way counts as inactive or inconclusive; further: potency means the concentration at half of the fitted maximal effect; nearly all actives have a fitted effect of over 60% in size); settings: recombinant CYP2C19, luciferin-H EGE luminescence; series mostly up to 57.1 µM
Sequence of Cytochrome P450 2C19 (Homo sapiens) (P33261 whole entry, looked up): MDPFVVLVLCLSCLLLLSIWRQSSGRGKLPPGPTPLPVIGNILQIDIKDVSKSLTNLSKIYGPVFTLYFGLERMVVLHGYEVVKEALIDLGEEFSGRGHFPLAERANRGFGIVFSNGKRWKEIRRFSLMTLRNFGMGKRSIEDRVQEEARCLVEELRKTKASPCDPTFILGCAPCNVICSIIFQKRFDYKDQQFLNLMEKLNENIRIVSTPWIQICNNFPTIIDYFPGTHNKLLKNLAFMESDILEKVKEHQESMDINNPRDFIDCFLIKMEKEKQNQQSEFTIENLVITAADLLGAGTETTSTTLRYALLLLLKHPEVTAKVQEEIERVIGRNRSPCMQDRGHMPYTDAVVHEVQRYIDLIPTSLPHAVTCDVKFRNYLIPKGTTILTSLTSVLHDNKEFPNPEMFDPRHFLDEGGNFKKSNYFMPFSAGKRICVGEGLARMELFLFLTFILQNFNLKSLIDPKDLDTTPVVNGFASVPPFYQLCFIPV
Method in brief: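 NADPH-dependent conversion of Luciferin-H EGE (10uM, at KM) by 5nM enzyme in 50mM KPO4, 60 min at 37C following 10 min compound preincubation. Stopped with luciferin detection buffer; luminescence read after 20 min.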

[14] = biological target: Cytochrome P450 2C9 (Homo sapiens) (UniProt P11712); assay: qHTS Assay for Inhibitors and Substrates of Cytochrome P450 2C9 (AID 883; active means well fitted curve in the direction sought with a large enough effect; an effect the other way counts as inactive or inconclusive; further: potency means the concentration at half of the fitted maximal effect; nearly all actives have a fitted effect of over 60% in size); settings: recombinant CYP2C9, luciferin-H luminescence, 60 min; series mostly up to 57.1 µM
Sequence of Cytochrome P450 2C9 (Homo sapiens) (P11712 whole entry, looked up): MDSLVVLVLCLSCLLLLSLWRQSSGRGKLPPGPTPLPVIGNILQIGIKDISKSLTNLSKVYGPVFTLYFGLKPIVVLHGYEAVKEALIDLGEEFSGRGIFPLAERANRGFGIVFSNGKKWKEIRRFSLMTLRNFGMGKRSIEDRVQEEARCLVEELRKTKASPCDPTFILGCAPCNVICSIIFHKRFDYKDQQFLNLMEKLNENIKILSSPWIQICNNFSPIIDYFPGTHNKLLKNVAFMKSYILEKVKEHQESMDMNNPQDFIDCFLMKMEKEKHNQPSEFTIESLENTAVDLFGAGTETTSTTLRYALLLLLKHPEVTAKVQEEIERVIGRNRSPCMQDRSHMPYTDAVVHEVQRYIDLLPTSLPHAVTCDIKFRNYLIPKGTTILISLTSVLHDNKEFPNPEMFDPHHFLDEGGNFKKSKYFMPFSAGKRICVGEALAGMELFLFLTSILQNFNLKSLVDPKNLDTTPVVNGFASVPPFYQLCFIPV
Method in brief: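 A luminogenic readout tracked human CYP2C9 (10nM) converting deoxyluciferin (100uM, at KM) in 25mM KPO4 during 60 min at 37C with regenerated NADPH. Values normalized to 57uM sulphaphenazole as complete inhibition.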

[15] = measured here: cell count channel max response
[16] = measured here: lipid channel max response

| SMILES | Potency [1] | activity change, negative = inhibition [2] | Potency [3] | activity, negative = inhibition [4] | Potency [5] | Potency [6] | activity change, negative = inhibition [7] | max response [7, 15] [%] | max response [7, 16] [%] | outcome [8] | Potency [9] | Potency [10] | Potency [11] | activation [12] | Potency [13] | Potency [14] |
| --- | --- | --- | --- | --- | --- | --- | --- | --- | --- | --- | --- | --- | --- | --- | --- | --- |
| COC(=O)N1CCC2(CCN(Cc3ccccc3OC)CC2)CC1 | > 11.4 µM (inactive) | 8.84% (inactive) | inactive | -8.38% (inactive) | > 46 µM (inactive) | 2 µM (active) | 2.37% (inactive) | 6.33 | 9.77 | inactive |  |  |  |  |  |  |
| COc1ccccc1CN1CCCC2(CCN(C(=O)c3cccn3C)CC2)C1 | > 11.4 µM (inactive) | -2.64% (inactive) | inactive | 4.46% (inactive) | > 46 µM (inactive) | 3.16 µM (active) | 4.14% (inactive) | 21.7 | 29.7 | inactive | inactive | inactive | inactive |  |  |  |
| Cc1noc(C)c1C(=O)N1CCC2(CCN(Cc3ccncc3)CC2)CC1 | > 11.4 µM (inactive) | 5.66% (inactive) | inactive | -5.26% (inactive) | > 46 µM (inactive) |  | 4.47% (inactive) | 0.0469 | 9.36 | inactive | inactive | inactive | inactive | 14.4% (inactive) |  |  |
| CC(C)CN1CCCC2(CCN(C(=O)c3cc(C(F)(F)F)cc(C(F)(F)F)c3)CC2)C1 | > 11.4 µM (inactive) | -4.78% (inactive) | 12.6 µM (active) | -8.44% (inactive) | > 46 µM (inactive) |  | 2.29% (inactive) | 11.6 | 17.9 | inactive | inactive |  | inactive | -20.4% (inactive) |  |  |
| COc1ccc(NC(=O)N2CCC3(CC2)CCN(S(C)(=O)=O)CC3)cc1 | > 11.4 µM (inactive) | -1.54% (inactive) | inactive | 2.59% (inactive) | > 46 µM (inactive) |  | 8.18% (inactive) | 16.5 | 28.9 | inactive | inactive | inactive |  |  | 3.16 µM (active) |  |
| O=C(c1ccncc1)N1CCC2(CC1)CCN(c1ccccn1)CC2 | > 11.4 µM (inactive) | 8.14% (inactive) | 12.6 µM (active) | -1.09% (inactive) | > 46 µM (inactive) |  | 6.99% (inactive) | 10.7 | 20.3 | inactive |  | inactive |  |  |  |  |
| Cn1cccc1C(=O)N1CCC2(CCN(Cc3ccncc3)CC2)CC1 | > 11.4 µM (inactive) | -3.94% (inactive) | 15.8 µM (active) | -9.94% (inactive) |  |  | 4.51% (inactive) | -5.01 | 3.28 | inactive | inactive | inactive | inactive |  |  |  |
| O=S(=O)(c1ccccc1)N1CCC2(CCCN(c3ccccn3)C2)CC1 | > 11.4 µM (inactive) | -6.83% (inactive) | 7.94 µM (active) | -6.34% (inactive) | > 46 µM (inactive) |  | 5.71% (inactive) | 17.9 | 25.4 | inactive | inactive | inactive |  | -11.6% (inactive) | 0.158 µM (active) |  |
| O=C(c1csnn1)N1CCC2(CC1)CCN(c1ccncc1)CC2 | > 11.4 µM (inactive) | 0.494% (inactive) | inactive | 0.543% (inactive) | > 46 µM (inactive) |  | 1.35% (inactive) | 6.68 | 10 | inactive | inactive |  | inactive |  |  |  |
| COc1ccccc1CN1CC2(CCN(C(=O)c3ccncc3)CC2)C1 | > 11.4 µM (inactive) | -0.483% (inactive) | inactive | -1.82% (inactive) | > 46 µM (inactive) | 0.794 µM (active) | -2.12% (inactive) | -19.5 | -17.3 | inactive | inactive | inactive | inactive |  |  |  |
| O=C(Oc1ccccc1)N1CCC2(CC1)CN(c1ccncc1)C2 | > 11.4 µM (inactive) | -1.8% (inactive) | inactive | -4.7% (inactive) | > 46 µM (inactive) |  | 1.74% (inactive) | 0.26 | 4.81 | inactive |  | inactive | inactive |  | 7.94 µM (active) | 3.16 µM (active) |
| O=C(c1cccc(F)c1)N1CCC2(CCN(Cc3ccccc3)CC2)CC1 | > 11.4 µM (inactive) | -3.73% (inactive) | inactive | 0.711% (inactive) | > 46 µM (inactive) | 7.94 µM (active) | 2.97% (inactive) | 6.47 | 15.1 | inactive | inactive | inactive |  |  |  |  |
| Cn1cccc1C(=O)N1CCC2(CCN(Cc3ccccc3)CC2)CC1 | > 11.4 µM (inactive) | -1.12% (inactive) | inactive | 4.92% (inactive) | > 46 µM (inactive) | 7.94 µM (active) | 4.86% (inactive) | 16.4 | 22.8 | inactive | inactive | inactive |  |  |  |  |
| CC(C)CN1CCCC2(CCN(C(=O)c3csnn3)CC2)C1 | > 11.4 µM (inactive) | 1.87% (inactive) | inactive | -5.65% (inactive) | > 46 µM (inactive) | 5.01 µM (active) | 2.3% (inactive) | 15.1 | 21 | inactive | inactive | inactive | inactive |  |  |  |
